Experimental data taken from PubChem BioAssay (EPA / NIEHS).
Active and inactive are the calls of the source. Rule for the calls: active = hit-call score of the fitted dose curve at least 0.9, where 1 is the maximum; inactive = score below 0.9.

Experiment: ATG_GRE_CIS: Attagene CIS-FACTORIAL HepG2 Assay for human Glucocorticoid Response Elements (GRE) (AID 2282947)
Conditions: HepG2 GRE cis-reporter, Attagene multiplex mRNA; AC50: actives raise or lower the signal unless noted; outcome: actives raise or lower the signal unless noted
Experimental: ATG_CIS is a cell-based, multiplexed-readout assay that uses HepG2, a human liver cell line, with measurements taken at 24 hours after chemical dosing in a 24-well plate.ATG_GRE_CIS is one of 52 assay component(s) measured or calculated from the ATG_CIS assay. It is designed to make measurements of mRNA induction, a form of inducible reporter, as detected with fluorescence intensity signals by Reverse transcription polymerase chain reaction (RT-PCR) and Capillary electrophoresis technology.Data from the assay component ATG_GRE_CIS was analyzed into 1 assay endpoint. This assay endpoint, ATG_GRE_CIS, was analyzed with bidirectional fitting relative to DMSO as the negative control and baseline of activity. Using a type of inducible reporter, measures of mRNA for gain or loss-of-signal activity can be used to understand the reporter gene at the transcription factor-level as they relate to the gene NR3C1. Furthermore, this assay endpoint can be referred to as a primary readout, because this assay has produced multiple assay endpoints where this one serves a reporter gene function. To generalize the intended target to other relatable targets, this assay endpoint is annotated to the nuclear receptor intended target family, where the subfamily is steroidal.
Human liver HepG2 cells are transiently transfected with multiple reporter transcription units (MRTUs) in 6-well plates using FuGene 6 reagent (Roche; 3 ml FuGene/1 mg DNA). The MRTU constructs are regulated by a cis-regulating element (promoter). […] A major difference between the CIS and TRANS system is that in CIS activities of endogenous TFs are measured, whereas the TRANS assay evaluates changes in activities of exogenous, chimeric NR-Gal4 proteins. […] At the end of 24 hour incubation, total RNA was isolated using TriZol reagent (Invitrogen). The isolated RNA is then reverse-transcribed using oligo(dT) primer and Mo-MLV reverse transcriptase (Invitrogen) with DNAse I (Ambion) treatment for 30 min. The one-tenth of the produced cDNA was amplified by PCR using Taq DNA polymerase (Invitrogen) and two reporter sequence-specific primers. The PCR products were fluorescently labeled by primer extension with 6-arboxyfluorescein (6-FAM) 5'-labeled reporter sequence-specific primer (2 min at 95 C, 20 s at 68 C and 10 min at 72 C) and these products were digested with 5U of HpaI (New England Biolabs) for 2h at 37 C. The fragments were purified using Qiaquick PCR columns (Qiagen), analyzed on an ABI 3130xL genetic analyzer (Applied Biosystems) with peak positions identified by using a set of X-rhodamine (ROX)-labeled MapMarker1000 molecular weight standards (BioVentures). The raw capillary electrophoresis data was processed using Attagraph software (Attagene).
For `Brc1cc(Br)c(Oc2c(Br)cc(Br)c(Br)c2Br)cc1Br`, the outcome was “inactive”.
With `CCCCCCCCCC=CCC1CC(=O)OC1=O` (stereo not given) the outcome was “inactive”.
For `C=CC(=C)CC/C=C(\C)CCC=C(C)C`, the outcome was “inactive”.
For `CCOCCOCC`, the outcome was “inactive”.
For `Cc1cccc2c1ccc1ccccc12`, the outcome was “inactive”.
In the case of `CC(C)C=O`, the outcome is reported as “inactive”.
In the case of `COC(=O)C(F)(F)C(F)(F)C(F)(F)F`, the outcome is reported as “inactive”.
For `NCc1cccc(CN)c1`, the outcome was “inactive”.
In the case of `CC(C)c1c(C(=O)Nc2ccccc2)c(-c2ccccc2)c(-c2ccc(F)cc2)n1CC[C@@H](O)C[C@@H](O)CC(=O)O`, the outcome is reported as “inactive”.
In the case of `FC(F)(F)C(F)(F)C(F)(F)Br`, the outcome is reported as “inactive”.
With `CC1CCC(C(=O)O)CC1` (stereo not given) the outcome was “inactive”.
With `CCCCCCCC(OC)OC` the outcome was “inactive”.
With `O=S(=O)(O)c1ccc2cc(O)ccc2c1` the outcome was “inactive”.
With `c1cnc2c(c1)ccc1cccnc12` the outcome was “inactive”.
For `O=C1OC(=O)C(F)(F)C1(F)F`, the outcome was “inactive”.
With `COc1cccc(O)c1` the outcome was “inactive”.
In the case of `FC(F)(F)C1(F)C(F)(F)C(F)(F)C(F)(F)C(F)(C(F)(F)F)C1(F)F` (stereo not given), the outcome is reported as “inactive”.
In the case of `Brc1ccc(Oc2ccc(Br)cc2Br)cc1`, the outcome is reported as “inactive”.
For `CCCCC(CC)C(=O)OCCOCCOCCOCCOC(=O)C(CC)CCCC` (stereo not given), the outcome was “inactive”.
With `CCCCC=O` the outcome was “inactive”.
With `Cc1cc(C(C)(C)C)c(O)c(C(C)(C)C)c1` the outcome was “inactive”.
For `O=C(O)c1cccc(C(=O)O)n1`, the outcome was “inactive”.
With `O=C(NCc1ncc(C(F)(F)F)cc1Cl)c1c(Cl)cccc1Cl` the outcome was “inactive”.
In the case of `C=CC(=O)OCCN(CC)CC`, the outcome is reported as “inactive”.
With `CC1=NN(c2ccccc2)C(=O)C1` the outcome was “inactive”.
With `O=C(Nc1ccc(Cl)c(Cl)c1)c1cc(Cl)cc(Cl)c1O` the outcome was “inactive”.
With `COc1ccc(C#N)cc1` the outcome was “inactive”.
In the case of `COCC1CCC(CO)CC1` (stereo not given), the outcome is reported as “inactive”.
For `CCCCCCCCCCCCCCCCCC[N+](C)(C)Cc1ccccc1`, the AC50 was 79.2 µM (active).
With `Cc1ccccc1OCC(=O)O` the outcome was “inactive”.
In the case of `Cc1ccc(C(=O)c2ccccc2)cc1`, the outcome is reported as “inactive”.
With `CCC(=O)C=Cc1ccc(OC)cc1` the outcome was “inactive”.
For `Nc1cc(Cl)c(-c2cc(Cl)c(N)cc2Cl)cc1Cl`, the outcome was “inactive”.
With `CC(C)(C)C1CCCCC1O` (stereo not given) the outcome was “inactive”.
In the case of `O=C1OC(=O)c2cc(-c3ccc4c(c3)C(=O)OC4=O)ccc21`, the outcome is reported as “inactive”.
With `CC[N+](CC)(CC)Cc1ccccc1` the outcome was “inactive”.
In the case of `Cc1ccc(N=Nc2c(O)ccc3ccccc23)c(C)c1`, the outcome is reported as “inactive”.
For `CNNCc1ccc(C(=O)NC(C)C)cc1`, the outcome was “inactive”.
With `O=C(F)C(F)(F)C(F)(F)C(F)(F)C(F)F` the outcome was “inactive”.
With `Nc1ccc(O)c(C(=O)O)c1` the outcome was “inactive”.
